Source: PubChem BioAssay
MITF TRPM1 HTS: activators of MITF-driven TRPM1 promoter activity in SK-MEL-5 cells; activation, % at 12.5 µM; SK-MEL-5 TRPM1-promoter luciferase, 24 h; % of positive control, neutral wells = 0; AID 588334; 300,000 compounds, 0.75% hits;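 active means mean activation of at least 80% with every replicate also reaching 80%; inconclusive means mean reaches 80% but some replicate falls short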;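 further: 0% = neutral control wells and 100% = parthenolide positive control wells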
esBAF inh: inhibitors of esBAF chromatin remodeling in mouse ES cells | AID 602393 | reporter increase, % at 12.5 µM | Bmi1-luciferase knock-in reporter, 24 h; 100% = twice the neutral-well signal | 350,000 compounds, 2% hits; in the data active means activation above about 40%; inconclusive means no clear call, values can overlap the other calls;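 further: 0% = median of the plate's neutral control wells and 100% = double that signal; a rise in the Bmi1 reporter signal indicates esBAF inhibition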
FGF22 binding-1: shifts melting point of recombinant human FGF22; recombinant FGF22 thermal shift, SYPRO orange fluorescence; percent of sucrose octasulfate shift, DMSO zero; 340,000 compounds, 1.5% hits; AID 651658; activity (Tm shift, normalised), % at 9.99 µM;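 active means mean Tm shift, scaled 0 neutral to 100 positive control, at about 1.3% or above, every replicate too, limit read from the data; inconclusive means no clear call, values can overlap the other calls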
Wnt act: Wnt/beta-catenin pathway activation; Wnt/beta-catenin reporter cell assay, activator, plate reader; activation, % at 9.35 µM; 300,000 compounds, 1.2% hits; in the data active means activation above about 30%, passing the limit was not always enough; inconclusive means no clear call, values can overlap the other calls;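 further: 0% = neutral control wells and 100% = positive control wells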
SMARCA2 act: activators of SMARCA2 function; MG213 cells, MMTV-luciferase reporter, dexamethasone, overnight; activation, % at 9.1 µM; 370,000 compounds, 1% hits; in the data active means activation above about 7.8%;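 further: 0% = vehicle wells and 100% = reference activator wells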
AF4-AF9 inh: blocks AF4 peptide binding to human AF9; AlphaScreen, biotin-AF4 peptide binding to FLAG-AF9; inhibition, % at 10 µM; 350,000 compounds, 0.47% hits; AID 651704;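 active means every replicate reaching a set inhibition limit, whatever the replicate mean, cut at about 25% in these data; inconclusive means mean inhibition reaches that limit but some replicates miss it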;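 further: 0% = plate neutral control median and 100% = total signal loss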
Target sequence (P42568 whole entry, looked up): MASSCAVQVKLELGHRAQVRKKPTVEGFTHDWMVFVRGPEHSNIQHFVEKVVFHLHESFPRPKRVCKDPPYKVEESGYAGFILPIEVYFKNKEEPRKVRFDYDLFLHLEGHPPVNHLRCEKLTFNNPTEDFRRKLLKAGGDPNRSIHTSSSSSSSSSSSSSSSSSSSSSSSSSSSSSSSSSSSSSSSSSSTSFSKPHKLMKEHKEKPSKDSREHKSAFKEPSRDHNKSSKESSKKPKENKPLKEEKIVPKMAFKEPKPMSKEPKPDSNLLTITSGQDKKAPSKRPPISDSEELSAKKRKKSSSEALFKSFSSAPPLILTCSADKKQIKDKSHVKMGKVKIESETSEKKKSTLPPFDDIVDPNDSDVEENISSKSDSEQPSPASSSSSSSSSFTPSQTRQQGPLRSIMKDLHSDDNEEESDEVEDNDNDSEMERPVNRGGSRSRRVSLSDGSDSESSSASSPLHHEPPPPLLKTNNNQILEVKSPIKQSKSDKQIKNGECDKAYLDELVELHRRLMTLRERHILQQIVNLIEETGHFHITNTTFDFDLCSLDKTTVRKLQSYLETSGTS
FGF22 binding-2: binds human FGF22 shifting its melting temperature; shares compounds with FGF22 binding-1; recombinant FGF22 thermal shift, SYPRO orange fluorescence; thermal shift activity, °C (ΔTm) at 38 µM; 1,000 compounds, 2% hits; AID 720646;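 active means fitted rise in melting shift crosses a set limit at or below the top valid dose tested; inconclusive means flat fit at mid-level activity, or a poor quality fit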
FGF22 TSA: binders of human FGF22 by thermal shift; shares compounds with FGF22 binding-1; Tm shift (activity), % at 38 µM; Thermal shift assay, SYPRO orange, melting temperature shift; 50 tested, under 10 active;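 active means compounds whose fitted dose curve of melting temperature shift rises past a set threshold within the tested doses; inconclusive means flat curve at moderate activity, or poor curve fit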
TSA no protein: shows thermal shift signal without protein, FGF22 counter-screen | shares compounds with FGF22 binding-1 | compound-only SYPRO orange thermal shift counter-screen, no protein | AC50, µM (series often up to 38 µM) | 1,000 compounds, 2% hits;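 active means rising signal whose fitted curve reaches the 0.54 level within the top valid dose, showing a melting point, actives reach about 13 µM in these data; inactive means the rest, including activity in the opposite direction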; further: value is where the raw curve crosses a fixed level and not half-maximal
* marks the source's active call; other numbers are inactive results; i = inactive; ? = inconclusive; / = no result shown; ! = not confirmed by another sample; [ ] = remark or other dose. Most compounds without a hit are left out; they make up all but 4.3% or so of the library.

SMILES	MITF TRPM1 HTS	esBAF inh	FGF22 binding-1	Wnt act	SMARCA2 act	AF4-AF9 inh	FGF22 binding-2	TSA no protein	others
COc1ccc(C)cc1C1=Nc2ccccc2C1(C)C	8	/	/	/	-1	/	/	/
O=S(=O)(/N=C(/Nc1nccs1)c1ccc(F)cc1)c1ccccc1	1	-7	38*	-8	0	-1	-0.062	i
CCOC(=O)N1CCc2c(sc(NC(=O)C3COc4ccccc4O3)c2C(N)=O)C1 (stereo not drawn)	22	?	29*	14	-1	0	-0.11	i
CC(=O)c1ccc(S(=O)(=O)N2CCN(CC(=O)Nc3ccc(Cl)c([N+](=O)[O-])c3)CC2)cc1	5	-15	2.6*	-4	3	1	0.023	i
C[C@H](CO)N1C[C@H](C)[C@H](CN(C)S(=O)(=O)c2ccc(F)cc2)Oc2ccc(NC(=O)c3ccncc3)cc2C1=O	/	-1	1.9*	/	/	-4	0.048	i
CC1CN(C(=O)C(C)N2CCN(c3ccccc3Cl)CC2)CC(C)O1 (stereo not drawn)	24	/	17*	0	-3	-2	-0.014	i
C[C@@H]1CN([C@@H](C)CO)C(=O)Cc2cc(NC(=O)Nc3ccc(C(F)(F)F)cc3)ccc2O[C@H]1CN(C)C(=O)NC1CCCCC1	/	-5	-1	/	/	5	/	/
COc1ccc(/C=N/N2C(C)CCCC2C)cc1OC (stereo not drawn)	-3	-8	38*	3	2	-1	-0.091	i
Cc1ccc(S(=O)(=O)N2CCCC2C(=O)N2CCN(c3ccccc3)CC2)cc1 (stereo not drawn)	/	/	/	/	5	/	/	/
C/C=C/c1ccc([C@@H]2[C@H](C#N)N(C(=O)CN3CCOCC3)[C@H]2CO)cc1	/	-1	2.3*	/	/	-1	0.16[42 µM]	i
CCC(C)N(C(=O)COc1ccc(-c2nnco2)cc1)C1CCS(=O)(=O)C1 (stereo not drawn)	-1	-8	36*	-2	1	5	-0.045	i
O=C(Cc1cccs1)NCc1cc(Cl)cc(Cl)c1	47	?	0	12	3	-6	/	/
COc1ccc(-c2cn(CC[C@@H]3CC[C@@H](NC(=O)Nc4ccc(F)cc4)[C@H](CO)O3)nn2)cc1	/	/	/	/	/	/	-0.17[42 µM]	i
C[C@@H]1CN([C@H](C)CO)C(=O)c2cc(NC(=O)Nc3ccc(C(F)(F)F)cc3)ccc2O[C@@H]1CN(C)Cc1ccc(C(=O)O)cc1	/	6	1.4*	/	/	-1	-0.1[42 µM]	i
Cc1noc(C)c1NC(=O)Nc1ccc2c(c1)C(=O)N([C@@H](C)CO)C[C@H](C)[C@@H](CN(C)S(=O)(=O)c1ccc(F)cc1)OCCCC[C@@H](C)O2	/	-2	/	/	/	-2	/	/
CC(=O)Nc1ccc(S(=O)(=O)Nc2nc3ccccc3nc2Nc2cccc(S(N)(=O)=O)c2)cc1	-13	/	2.0*	-1	-3	3	0.011	i
O=S(=O)(c1ccccc1)N1C[C@@H]2[C@H](c3ccccc31)[C@H](CO)N2Cc1ccc2c(c1)OCO2	/	-7	0	/	/	0	/	/
NS(=O)(=O)c1cc(C(=O)NC2CCSc3ccccc32)ccc1Cl (stereo not drawn)	3	-2	1.8*	1	0	0	0.068	i
C[C@@H]1CN([C@H](C)CO)C(=O)c2cc(C#CC3(O)CCCC3)cnc2O[C@@H]1CN(C)C(=O)C1CCC1	/	-1	0	/	/	-2	/	/
O=C(NCC[C@H]1CC[C@@H](NC(=O)C2CCCC2)[C@H](CO)O1)c1cc(Cl)cc(Cl)c1	/	3	0	/	/	0	/	/
N#Cc1c(-c2ccccc2)nc(-c2ccncc2)[nH]c1=O	5	-5	1.6*	-1	-2	1	0.14	i
Cc1ccc(-c2nnn(CC(=O)NCCc3ccc4c(c3)OCO4)n2)cc1	-9	-2	8.9*	11	-2	0	0.045	i
CCC(=O)N1C[C@@H]2[C@H](c3ccccc31)[C@H](CO)N2Cc1ccccc1Cl	/	-5	0	/	/	0	/	/
CNC[C@@H]1Oc2ccc(NC(=O)CCCN(C)C)cc2C(=O)N([C@@H](C)CO)C[C@H]1C	/	-2	0	/	/	1	/	/
CSc1ccc(/C=N/NC(=O)c2ccc3nc[nH]c3c2)cc1	/	30	2.2*	-2	3	0	/	i	FGF22 TSA=0
SMILES	MITF TRPM1 HTS	esBAF inh	FGF22 binding-1	Wnt act	SMARCA2 act	AF4-AF9 inh	FGF22 binding-2	TSA no protein	others
COc1cccc(CC(=O)N(Cc2ccccc2)c2ccccc2C(=O)Nc2cc(OC)ccc2OC)c1	/	/	/	/	-4	/	/	/
CSc1ccccc1NC(=O)CN1CCCCC1C (stereo not drawn)	-6	/	0	-1	3	0	/	/
CC1C=NC(S(=O)(=O)N2CC[C@@H]3[C@@H](CO)N(C)c4ccc(-c5ccc(F)cc5)cc4[C@@H]32)=N1 (stereo partly drawn)	/	-9	2.0*	/	/	/	/	i
COc1ccc(NS(=O)(=O)c2cc(N=Nc3c(O)[nH]c(=O)[nH]c3=O)ccc2Cl)cc1	-14	-2	1.4*	-5	-4	-1	-0.08	i
Cc1ccc(-n2ncc3c(NCc4cccnc4)ncnc32)c(C)c1	-15	/	/	-5	-6	/	/	/
COc1ccccc1NC(=O)Nc1cccc(NC(C)=O)c1	13	-4	3.1*	-3	-2	2	0.016	i
C[C@H](CO)N1C[C@H](C)[C@@H](CN(C)Cc2ccc(Cl)c(Cl)c2)Oc2ccc(NS(C)(=O)=O)cc2C1=O	/	0	0	/	/	4	/	/
COc1cc(CO)cc(I)c1O[C@H]1C=C(C(=O)NCCO)C[C@@H](N(CC2CCCCC2)C(=O)c2ccc(C(F)(F)F)cc2)[C@@H]1O	/	/	0	/	/	-3	/	/
O=C(C[C@H]1CC[C@@H](NC(=O)Nc2ccc(C(F)(F)F)cc2)[C@H](CO)O1)NCc1ccccn1	/	2	0	/	/	-2	/	/
COCC#Cc1ccc([C@H]2[C@@H](CO)N3C(=O)CN(C(=O)C4CCOCC4)C[C@H]23)cc1	/	/	/	/	/	-3	/	/
COc1ccc(NC(=O)c2cc(C)on2)cc1OC	0	10	/	/	2	/	/	/
COc1ccc2cc(CCNC(=O)c3cc4ccccc4o3)c(=O)[nH]c2c1	-20	/	1.8*	1	-3	-1	-0.059	i
CCOC(=O)[C@@H]1[C@H]2COc3cc(OC)ccc3[C@H]2N2C(=O)N(c3ccc(C)cc3)C(=O)[C@]12C	13	10	1.6*	-1	0	/	0.055	i
